Holding throughout (assay): DAPPL (digital affinity profiling via proximity ligation, sequencing); 10 mM Tris-HCl pH 7.5, 50 mM NaCl, 1 mM DTT, 4% glycerol, room temperature, 30 min; GST-TFs on glutathione beads, 16-mer random dsDNA library, 0.1% formaldehyde crosslink after washing; high values mean tight binding
Conditions in all cases: protein: recombinant; tags: N-terminal GST; dsDNA, one strand shown

Assay [1] concerns the target T1, FLI1 (Homo sapiens, UniProt Q01543 1-452).
T1 sequence: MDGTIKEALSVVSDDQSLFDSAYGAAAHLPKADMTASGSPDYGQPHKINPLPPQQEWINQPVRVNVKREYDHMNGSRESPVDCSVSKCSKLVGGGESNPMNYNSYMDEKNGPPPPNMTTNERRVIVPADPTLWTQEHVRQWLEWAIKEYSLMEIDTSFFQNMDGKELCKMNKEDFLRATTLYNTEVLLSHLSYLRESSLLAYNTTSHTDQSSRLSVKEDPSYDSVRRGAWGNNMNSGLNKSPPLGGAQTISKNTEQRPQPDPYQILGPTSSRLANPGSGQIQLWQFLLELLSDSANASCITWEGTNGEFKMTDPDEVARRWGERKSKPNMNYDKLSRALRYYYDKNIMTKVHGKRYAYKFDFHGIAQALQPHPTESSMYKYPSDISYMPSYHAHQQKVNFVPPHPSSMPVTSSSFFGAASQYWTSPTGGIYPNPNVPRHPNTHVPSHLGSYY
An outline of the steps:
(§1)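 Pools of DNA-barcoded human transcription factors, expressed in yeast as GST fusions on glutathione beads and combined with a tag-only sample, were incubated with 200 nmole of a 16-mer random double-stranded DNA library. Incubation took 30 min at room temperature in Tris/NaCl/DTT/glycerol buffer and was followed by washing, 0.1% formaldehyde crosslinking, proximity ligation (BsaI/T4 ligase, 1 h, 37 °C), PCR amplification and sequencing on an Illumina NextSeq500. Binding signal is the ratio of a hexamer's read frequency for a factor to its frequency for the tag-only sample.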

The target of assay [2] is T2, ELK1 (Homo sapiens, UniProt P19419 1-428).
T2 sequence: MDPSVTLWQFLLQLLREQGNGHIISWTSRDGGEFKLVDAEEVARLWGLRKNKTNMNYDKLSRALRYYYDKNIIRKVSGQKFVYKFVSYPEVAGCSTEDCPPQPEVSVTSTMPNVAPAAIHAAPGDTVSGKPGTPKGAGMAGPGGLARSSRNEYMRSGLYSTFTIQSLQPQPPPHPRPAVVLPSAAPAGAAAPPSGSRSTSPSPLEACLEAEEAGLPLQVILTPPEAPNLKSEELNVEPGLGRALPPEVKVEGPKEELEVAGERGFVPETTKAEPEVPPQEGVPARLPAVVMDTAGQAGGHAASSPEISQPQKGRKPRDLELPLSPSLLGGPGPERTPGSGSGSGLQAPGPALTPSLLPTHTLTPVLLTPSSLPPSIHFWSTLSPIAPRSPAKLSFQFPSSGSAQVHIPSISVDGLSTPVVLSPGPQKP
The essentials:
as §1

The target in assay [3] is T3, GABPA (Homo sapiens, UniProt Q06546 1-454).
T3 sequence: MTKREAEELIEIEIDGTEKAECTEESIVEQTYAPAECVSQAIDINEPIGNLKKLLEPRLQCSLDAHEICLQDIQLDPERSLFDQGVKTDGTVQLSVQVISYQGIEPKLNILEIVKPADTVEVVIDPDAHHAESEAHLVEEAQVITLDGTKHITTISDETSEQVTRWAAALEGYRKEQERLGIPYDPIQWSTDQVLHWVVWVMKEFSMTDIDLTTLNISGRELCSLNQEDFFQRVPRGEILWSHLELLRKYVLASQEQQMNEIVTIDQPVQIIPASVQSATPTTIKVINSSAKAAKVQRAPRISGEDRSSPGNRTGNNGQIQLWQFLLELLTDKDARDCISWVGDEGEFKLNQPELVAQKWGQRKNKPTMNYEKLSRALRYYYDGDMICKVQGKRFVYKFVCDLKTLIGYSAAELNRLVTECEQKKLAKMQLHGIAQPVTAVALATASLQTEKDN
The essentials: as §1

For assay [4], the target named is T4, ERG (Homo sapiens, UniProt P11308 1-479).
T4 sequence: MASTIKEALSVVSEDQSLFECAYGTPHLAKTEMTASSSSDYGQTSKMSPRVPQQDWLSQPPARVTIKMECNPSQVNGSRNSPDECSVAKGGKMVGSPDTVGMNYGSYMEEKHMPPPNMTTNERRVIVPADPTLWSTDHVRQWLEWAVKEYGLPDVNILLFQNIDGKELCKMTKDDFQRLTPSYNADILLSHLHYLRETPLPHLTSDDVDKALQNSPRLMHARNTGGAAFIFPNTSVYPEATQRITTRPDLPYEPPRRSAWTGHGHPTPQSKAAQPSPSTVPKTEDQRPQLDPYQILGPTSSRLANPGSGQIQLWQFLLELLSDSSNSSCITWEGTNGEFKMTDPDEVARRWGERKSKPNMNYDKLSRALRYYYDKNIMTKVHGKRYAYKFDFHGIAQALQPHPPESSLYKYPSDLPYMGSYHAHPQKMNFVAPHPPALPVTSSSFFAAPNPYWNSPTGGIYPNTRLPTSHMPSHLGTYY
The essentials:
as §1

The target of assay [5] is ELF1 (Homo sapiens, UniProt P32519 1-619). The essentials: as §1
The target of assay [6] is T5, EHF (Homo sapiens, UniProt Q9NZC4 1-300).
T5 sequence: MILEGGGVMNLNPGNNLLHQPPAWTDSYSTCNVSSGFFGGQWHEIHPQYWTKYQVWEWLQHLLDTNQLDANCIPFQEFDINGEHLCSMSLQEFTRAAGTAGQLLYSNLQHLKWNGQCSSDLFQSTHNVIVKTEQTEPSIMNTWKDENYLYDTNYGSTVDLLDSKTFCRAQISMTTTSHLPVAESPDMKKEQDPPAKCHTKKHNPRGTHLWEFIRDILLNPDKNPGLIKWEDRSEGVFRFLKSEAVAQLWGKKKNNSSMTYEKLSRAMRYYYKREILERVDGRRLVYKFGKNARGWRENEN
The essentials:
as §1

The target in assay [7] is SPI1 (Homo sapiens, UniProt P17947 1-270). An outline of the steps:
as §1

Assay [8] addresses SPIB (Homo sapiens, UniProt Q01892 1-262). An outline of the steps: as §1
Assay [9] deals with T6, ELK3 (Homo sapiens, UniProt P41970 1-407).
T6 sequence: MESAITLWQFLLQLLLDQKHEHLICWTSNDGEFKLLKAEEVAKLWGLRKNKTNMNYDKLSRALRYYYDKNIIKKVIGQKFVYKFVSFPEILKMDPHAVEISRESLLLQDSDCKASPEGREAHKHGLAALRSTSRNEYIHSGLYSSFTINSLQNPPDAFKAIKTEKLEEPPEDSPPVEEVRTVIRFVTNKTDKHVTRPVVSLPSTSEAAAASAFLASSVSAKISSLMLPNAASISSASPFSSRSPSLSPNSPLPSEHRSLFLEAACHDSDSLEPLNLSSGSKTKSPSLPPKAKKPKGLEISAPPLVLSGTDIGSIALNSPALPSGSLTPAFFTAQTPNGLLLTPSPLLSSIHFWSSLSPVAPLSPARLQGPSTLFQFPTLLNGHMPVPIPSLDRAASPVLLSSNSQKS
The essentials: as §1

Sequence of ELF1 (P32519 whole entry): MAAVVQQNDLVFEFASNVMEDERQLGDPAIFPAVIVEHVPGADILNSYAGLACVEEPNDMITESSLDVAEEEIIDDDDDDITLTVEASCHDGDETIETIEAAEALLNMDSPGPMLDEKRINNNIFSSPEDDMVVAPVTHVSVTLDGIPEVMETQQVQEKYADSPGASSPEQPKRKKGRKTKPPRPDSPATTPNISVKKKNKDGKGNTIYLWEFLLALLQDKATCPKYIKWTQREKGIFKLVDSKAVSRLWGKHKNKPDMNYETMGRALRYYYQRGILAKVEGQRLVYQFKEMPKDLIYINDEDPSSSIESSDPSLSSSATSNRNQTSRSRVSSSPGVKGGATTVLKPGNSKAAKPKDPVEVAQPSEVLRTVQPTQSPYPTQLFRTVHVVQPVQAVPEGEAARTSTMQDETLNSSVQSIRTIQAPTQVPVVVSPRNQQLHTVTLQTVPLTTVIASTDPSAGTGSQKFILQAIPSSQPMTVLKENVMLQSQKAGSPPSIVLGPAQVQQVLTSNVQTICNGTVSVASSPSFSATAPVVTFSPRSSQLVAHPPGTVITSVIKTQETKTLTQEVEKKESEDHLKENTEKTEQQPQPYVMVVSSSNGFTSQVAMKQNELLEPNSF
Sequence of SPIB (Q01892 whole entry): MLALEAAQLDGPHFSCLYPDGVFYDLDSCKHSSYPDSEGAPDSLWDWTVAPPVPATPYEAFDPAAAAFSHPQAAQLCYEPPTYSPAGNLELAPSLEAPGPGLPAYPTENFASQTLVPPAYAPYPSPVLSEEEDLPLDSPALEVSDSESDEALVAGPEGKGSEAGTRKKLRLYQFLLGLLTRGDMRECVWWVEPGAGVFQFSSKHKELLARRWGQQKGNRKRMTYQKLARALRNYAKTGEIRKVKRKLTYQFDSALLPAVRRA

As for AAGTTA, the binding signal in assay [1] was 1.25 fold enrichment (6-mer frequency, TF over GST control); in assay [2] it was 1.26 fold enrichment (6-mer frequency, TF over GST control); in assay [3] it was 1.19 fold enrichment (6-mer frequency, TF over GST control); in [4], 1.27 fold enrichment (6-mer frequency, TF over GST control); in [5] it was 1.27 fold enrichment (6-mer frequency, TF over GST control); in [6], 1.24 fold enrichment (6-mer frequency, TF over GST control). The binding signal in [7] is 1.24 fold enrichment (6-mer frequency, TF over GST control); in assay [8], 1.12 fold enrichment (6-mer frequency, TF over GST control); in assay [9] it was 1.23 fold enrichment (6-mer frequency, TF over GST control).
In the case of TGTTTT, the binding signal in [1] was 1.36 fold enrichment (6-mer frequency, TF over GST control); in assay [2], 1.32 fold enrichment (6-mer frequency, TF over GST control); in assay [3], 1.35 fold enrichment (6-mer frequency, TF over GST control); in assay [4], 1.26 fold enrichment (6-mer frequency, TF over GST control); in [5] it was 1.34 fold enrichment (6-mer frequency, TF over GST control); in [6] it was 1.35 fold enrichment (6-mer frequency, TF over GST control). Besides, the binding signal was 1.43 fold enrichment (6-mer frequency, TF over GST control) in assay [7]; 1.3 fold enrichment (6-mer frequency, TF over GST control) in assay [8]; 1.43 fold enrichment (6-mer frequency, TF over GST control) in assay [9].
Turning to AAGTAA, the binding signal in [1] is 1.17 fold enrichment (6-mer frequency, TF over GST control); in [2] it was 1.25 fold enrichment (6-mer frequency, TF over GST control); in assay [3], 1.3 fold enrichment (6-mer frequency, TF over GST control); in [4], 1.25 fold enrichment (6-mer frequency, TF over GST control); in assay [5], 1.27 fold enrichment (6-mer frequency, TF over GST control); in assay [6] it was 1.3 fold enrichment (6-mer frequency, TF over GST control). In addition, the binding signal is 1.34 fold enrichment (6-mer frequency, TF over GST control) in assay [7]; 1.22 fold enrichment (6-mer frequency, TF over GST control) in assay [8]; 1.27 fold enrichment (6-mer frequency, TF over GST control) in [9].
For the sequence CTTTTG, the binding signal in assay [1] is 1.42 fold enrichment (6-mer frequency, TF over GST control); in assay [2] it was 1.35 fold enrichment (6-mer frequency, TF over GST control); in assay [3] it was 1.41 fold enrichment (6-mer frequency, TF over GST control); in assay [4], 1.25 fold enrichment (6-mer frequency, TF over GST control); in assay [5], 1.34 fold enrichment (6-mer frequency, TF over GST control); in assay [6], 1.32 fold enrichment (6-mer frequency, TF over GST control). For the same sequence, the binding signal in [7] is 1.6 fold enrichment (6-mer frequency, TF over GST control); in [8], 1.42 fold enrichment (6-mer frequency, TF over GST control); in [9], 1.23 fold enrichment (6-mer frequency, TF over GST control).
For the sequence CTCGTT, the binding signal is 1.18 fold enrichment (6-mer frequency, TF over GST control) in [1]; 1.31 fold enrichment (6-mer frequency, TF over GST control) in assay [2]; 1.26 fold enrichment (6-mer frequency, TF over GST control) in assay [3]; 1.25 fold enrichment (6-mer frequency, TF over GST control) in assay [4]; 1.27 fold enrichment (6-mer frequency, TF over GST control) in [5]; 1.27 fold enrichment (6-mer frequency, TF over GST control) in [6]. Further, the binding signal in assay [7] was 1.35 fold enrichment (6-mer frequency, TF over GST control); in assay [8], 1.24 fold enrichment (6-mer frequency, TF over GST control); in assay [9], 1.15 fold enrichment (6-mer frequency, TF over GST control).
For AAGTCC, the binding signal in assay [1] is 1.21 fold enrichment (6-mer frequency, TF over GST control); in assay [2], 1.31 fold enrichment (6-mer frequency, TF over GST control); in [3], 1.18 fold enrichment (6-mer frequency, TF over GST control); in assay [4], 1.35 fold enrichment (6-mer frequency, TF over GST control); in assay [5] it was 1.23 fold enrichment (6-mer frequency, TF over GST control); in assay [6], 1.27 fold enrichment (6-mer frequency, TF over GST control). Moreover, the binding signal in assay [7] was 1.36 fold enrichment (6-mer frequency, TF over GST control); in assay [8], 1.28 fold enrichment (6-mer frequency, TF over GST control); in assay [9], 1.27 fold enrichment (6-mer frequency, TF over GST control).
Regarding CTTGCT, the binding signal in [1] was 1.51 fold enrichment (6-mer frequency, TF over GST control); in assay [2], 1.35 fold enrichment (6-mer frequency, TF over GST control); in assay [3], 1.38 fold enrichment (6-mer frequency, TF over GST control); in assay [4] it was 1.21 fold enrichment (6-mer frequency, TF over GST control); in assay [5], 1.33 fold enrichment (6-mer frequency, TF over GST control); in [6], 1.25 fold enrichment (6-mer frequency, TF over GST control). Besides, the binding signal in assay [7] is 1.44 fold enrichment (6-mer frequency, TF over GST control); in [8], 1.34 fold enrichment (6-mer frequency, TF over GST control); in assay [9], 1.25 fold enrichment (6-mer frequency, TF over GST control).
Regarding CTCCAA, the binding signal in [1] is 1.23 fold enrichment (6-mer frequency, TF over GST control); in assay [2], 1.41 fold enrichment (6-mer frequency, TF over GST control); in assay [3], 1.4 fold enrichment (6-mer frequency, TF over GST control); in assay [4] it was 1.32 fold enrichment (6-mer frequency, TF over GST control); in assay [5], 1.3 fold enrichment (6-mer frequency, TF over GST control); in assay [6] it was 1.26 fold enrichment (6-mer frequency, TF over GST control). Also, the binding signal in assay [7] is 1.29 fold enrichment (6-mer frequency, TF over GST control); in assay [8], 1.31 fold enrichment (6-mer frequency, TF over GST control); in assay [9], 1.25 fold enrichment (6-mer frequency, TF over GST control).

The record behind these values is article PMC7862700, “An all-to-all approach to the identification of sequence-specific readers for epigenetic DNA modifications on cytosine”.
